From PubChem BioAssay (NCI)
About 83,000 compounds went through this panel and 20% of them were active in at least one assay; those are over-represented in the sample as a whole.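 In brief: 96-well plates, 48 h treatment, single concentration, percent growth endpoint.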 Active and inactive are the calls of the source. How the source made its calls: active means growth percent below 10; inactive means the rest.

Key:
Experiment in all cases: NCI-60 one-dose screen, 48 h (100 = growth as untreated, 0 = no growth, -100 = all killed)
Conditions in all cases: 10 µM unless noted
DU-145 prostate = system: DU-145 prostate
K-562 leukemia = system: K-562 leukemia
MALME-3M melanoma = system: MALME-3M melanoma
MDA-MB-231 breast = system: MDA-MB-231 breast
RXF 393 renal = system: RXF 393 renal
SF-268 CNS = system: SF-268 CNS
SF-295 CNS = system: SF-295 CNS
SF-539 CNS = system: SF-539 CNS
UACC-257 melanoma = system: UACC-257 melanoma
M14 melanoma = system: M14 melanoma

Measured: growth

NC(=O)c1c(NC(=O)c2cccc(C(F)(F)F)c2)sc2c1CCC(=O)C2
active: K-562 leukemia -2.81% | MALME-3M melanoma -41% | MDA-MB-231 breast -45.5% | RXF 393 renal -5.44% | SF-295 CNS -12.9% | SF-539 CNS -78.1% | UACC-257 melanoma -6.24% | M14 melanoma -54%
inactive: DU-145 prostate 29.2% | SF-268 CNS 19%

O=C(Cc1ccc(NC(=O)c2cccc(Cl)c2)cc1)NCc1ccccc1
inactive: DU-145 prostate 86.1% | K-562 leukemia 13.9% | MALME-3M melanoma 61.3% | MDA-MB-231 breast 60.8% | RXF 393 renal 65% | SF-268 CNS 61.7% | SF-295 CNS 41.3% | SF-539 CNS 36.7% | UACC-257 melanoma 69.1% | M14 melanoma 18.7%

Cc1ccc(S(=O)(=O)Oc2ccc3sc4cccc(NCCN(C)C)c4c(=O)c3c2)cc1
active: DU-145 prostate -89.5% | K-562 leukemia -64.6% | MALME-3M melanoma -99.4% | MDA-MB-231 breast -96.7% | RXF 393 renal -87.4% | SF-268 CNS -82.1% | SF-295 CNS -92.3% | SF-539 CNS -95.3% | UACC-257 melanoma -80.6% | M14 melanoma -84.9%

O=C1C(Nc2ccccn2)=C(I)C(=O)c2ncccc21
active: DU-145 prostate -93.6% | K-562 leukemia 1.75% | MALME-3M melanoma -99.6% | MDA-MB-231 breast -31.8% | RXF 393 renal -60.8% | SF-268 CNS -33.1% | SF-295 CNS -31.6% | SF-539 CNS -98% | UACC-257 melanoma -27.9% | M14 melanoma -84.5%

OCCNCCNC(Cc1ccc(Cl)cc1)c1ccccc1 (stereo not given)
inactive: DU-145 prostate 99.7% | K-562 leukemia 88.5% | MALME-3M melanoma 107% | MDA-MB-231 breast 75.7% | RXF 393 renal 84.5% | SF-268 CNS 88.8% | SF-295 CNS 92.2% | SF-539 CNS 72.9% | UACC-257 melanoma 104% | M14 melanoma 90.5%

CN1CCN(C(=O)C(C)(C)c2ccc(C(=O)Nc3cn4cc(-c5ccncc5)ccc4n3)cc2)CC1
inactive: DU-145 prostate 16.1% | K-562 leukemia 10.2% | MDA-MB-231 breast 21.1% | UACC-257 melanoma 13% | M14 melanoma 13.1%
active: MALME-3M melanoma -11.9% | RXF 393 renal -61.1% | SF-268 CNS 9.95% | SF-295 CNS 8.85% | SF-539 CNS -1.81%

CCCn1nc(C(=O)N(C)Cc2ccccc2)c2c1CCC(N1CCc3ccccc31)C2 (stereo not given)
inactive: DU-145 prostate 109% | K-562 leukemia 86.7% | MALME-3M melanoma 112% | MDA-MB-231 breast 108% | RXF 393 renal 90.3% | SF-268 CNS 96.4% | SF-295 CNS 92.1% | SF-539 CNS 104% | UACC-257 melanoma 109% | M14 melanoma 99%

Cc1ccc(C(=O)Nc2cccc(C#Cc3cccc4[nH]nc(N)c34)c2)cc1C(F)(F)F
inactive: DU-145 prostate 78.4% | MDA-MB-231 breast 55.4% | RXF 393 renal 41.2% | SF-268 CNS 60.8% | SF-295 CNS 78.1% | UACC-257 melanoma 68% | M14 melanoma 21.6%
active: K-562 leukemia 6.95% | MALME-3M melanoma 6.04% | SF-539 CNS 8.47%

CC1=C(CCC(C)NCc2ccc(OCCCN3CCCCC3)cc2)C(C)(C)CCC1 (stereo not given)
active: DU-145 prostate -49.1% | K-562 leukemia -46.6% | MALME-3M melanoma -80.5% | MDA-MB-231 breast -73.4% | RXF 393 renal -89.1% | SF-268 CNS -76.8% | SF-295 CNS -70% | SF-539 CNS -85.3% | UACC-257 melanoma -76.1% | M14 melanoma -81%

N#C/C(=C\c1ccc(-c2cccc(C(F)(F)F)c2)o1)c1ccccc1
inactive: DU-145 prostate 102% | K-562 leukemia 87.1% | MALME-3M melanoma 96.4% | MDA-MB-231 breast 74.4% | RXF 393 renal 101% | SF-268 CNS 107% | SF-295 CNS 89.1% | SF-539 CNS 95.6% | UACC-257 melanoma 103% | M14 melanoma 84.5%

CCOC(=O)c1c(C)nc2ccccc2c1/C=C/c1ccccc1
inactive: DU-145 prostate 91.9% | K-562 leukemia 44.4% | MALME-3M melanoma 111% | MDA-MB-231 breast 81.9% | RXF 393 renal 113% | SF-268 CNS 85.4% | SF-295 CNS 66.4% | SF-539 CNS 89% | UACC-257 melanoma 76.6% | M14 melanoma 82.8%

O=C1/C(=C/c2ccccc2F)CN(C(=O)C(Cl)Cl)C/C1=C\c1ccccc1F
active: DU-145 prostate -63.4% | K-562 leukemia -2.29% | MALME-3M melanoma -47% | MDA-MB-231 breast -49.1% | RXF 393 renal -76.3% | SF-268 CNS -0.301% | SF-295 CNS -46.2% | SF-539 CNS -85.9% | UACC-257 melanoma -17.5% | M14 melanoma -43.7%

O=C(CCl)NNc1nccc(Nc2ccc(S(=O)(=O)Nc3ccncc3)cc2)n1
active: SF-539 CNS 5.24%
inactive: DU-145 prostate 32.1% | K-562 leukemia 17.6% | MALME-3M melanoma 32.2% | MDA-MB-231 breast 46.7% | RXF 393 renal 48.2% | SF-268 CNS 37.6% | SF-295 CNS 67.7% | UACC-257 melanoma 52.1% | M14 melanoma 45.2%

N#C/C(=C\C=C\c1ccc(-c2cc(Cl)ccc2Cl)o1)c1nc2ccccc2s1
inactive: DU-145 prostate 112% | K-562 leukemia 100% | MALME-3M melanoma 95.4% | MDA-MB-231 breast 72% | RXF 393 renal 99.3% | SF-268 CNS 98.6% | SF-295 CNS 96.5% | SF-539 CNS 93.9% | UACC-257 melanoma 95% | M14 melanoma 103%

O=C(Cc1ccccc1)Nc1cccc(N=Cc2ccccc2O)c1
inactive: DU-145 prostate 93.1% | K-562 leukemia 98.7% | MALME-3M melanoma 106% | MDA-MB-231 breast 114% | RXF 393 renal 111% | SF-268 CNS 84% | SF-295 CNS 100% | SF-539 CNS 101% | UACC-257 melanoma 105% | M14 melanoma 107%

O=C1c2cccc3cccc(c23)C(=O)N1C/C=C/c1ccc2c3c(cccc13)C(=O)N(CCO)C2=O
inactive: DU-145 prostate 70.4% | K-562 leukemia 79.9% | MALME-3M melanoma 75.5% | MDA-MB-231 breast 62.1% | RXF 393 renal 27.9% | SF-268 CNS 87.7% | SF-295 CNS 76.5% | SF-539 CNS 72.7% | UACC-257 melanoma 79.8% | M14 melanoma 87.8%

CC1C(/C=N/NC(N)=S)C(C#N)(C#N)C1(C#N)C#N (stereo not given)
inactive: DU-145 prostate 96.8% | K-562 leukemia 84.1% | MALME-3M melanoma 103% | MDA-MB-231 breast 106% | RXF 393 renal 106% | SF-268 CNS 91.4% | SF-295 CNS 107% | SF-539 CNS 111% | UACC-257 melanoma 96.3% | M14 melanoma 102%

N#CSc1c[nH]c2cccc(/C=C/C(=O)/C=C(O)/C=C/c3cccc4[nH]cc(SC#N)c34)c12
active: DU-145 prostate -78.7% | K-562 leukemia -12.9% | MALME-3M melanoma -82.3% | MDA-MB-231 breast -78.3% | RXF 393 renal -62.9% | SF-268 CNS -31.9% | SF-295 CNS -87.7% | SF-539 CNS -68.5% | UACC-257 melanoma -27.4% | M14 melanoma -59.7%

Cc1ccc2nc(/C(C#N)=C(/CCCO)NC(Cc3ccccc3)C(=O)OCc3ccccc3)[nH]c(=O)c2c1 (stereo not given)
inactive: DU-145 prostate 98.4% | K-562 leukemia 119% | MALME-3M melanoma 126% | MDA-MB-231 breast 113% | RXF 393 renal 127% | SF-268 CNS 102% | SF-295 CNS 98.7% | SF-539 CNS 65.1% | UACC-257 melanoma 121% | M14 melanoma 98.4%

O=C(CCSc1nnc2n(Cc3ccccc3)c(=O)c3c4c(sc3n12)CCCC4)N1CCN(c2ccccc2)CC1
inactive: DU-145 prostate 111% | K-562 leukemia 113% | MALME-3M melanoma 95.4% | MDA-MB-231 breast 109% | RXF 393 renal 108% | SF-268 CNS 93% | SF-295 CNS 96% | SF-539 CNS 100% | UACC-257 melanoma 101% | M14 melanoma 96.2%

CN1CCN(CCOc2ccc(-c3cnc4c(-c5cccc(F)c5F)cnn4c3)cc2)CC1
active: DU-145 prostate 8.58% | K-562 leukemia -31.3% | MALME-3M melanoma -44% | SF-295 CNS -3.66% | SF-539 CNS -72.5% | UACC-257 melanoma -19.1% | M14 melanoma -78.9%
inactive: MDA-MB-231 breast 85% | RXF 393 renal 97% | SF-268 CNS 25.3%

C[n+]1ccc(CCc2c[nH]c3ccccc23)cc1
inactive: DU-145 prostate 111% | K-562 leukemia 102% | MALME-3M melanoma 76.1% | MDA-MB-231 breast 92.7% | RXF 393 renal 118% | SF-268 CNS 94.4% | SF-295 CNS 94.5% | SF-539 CNS 95.7% | UACC-257 melanoma 104% | M14 melanoma 95.1%

N#Cc1cncc(-c2ccc3ncnc(Nc4cccc(Cl)c4)c3c2)c1
inactive: DU-145 prostate 63.4% | K-562 leukemia 87% | MALME-3M melanoma 76.8% | MDA-MB-231 breast 66.6% | RXF 393 renal 45.9% | SF-268 CNS 68.5% | SF-295 CNS 76% | SF-539 CNS 78% | UACC-257 melanoma 72.6% | M14 melanoma 83.8%

Cc1ccc(C(=O)c2ccc(CC(=O)N=Nc3c(O)[nH]c4ccc(Br)cc34)n2C)cc1
inactive: DU-145 prostate 97.8% | K-562 leukemia 83.5% | MALME-3M melanoma 111% | MDA-MB-231 breast 88.4% | RXF 393 renal 87% | SF-268 CNS 87.7% | SF-295 CNS 99.1% | SF-539 CNS 92.4% | UACC-257 melanoma 105% | M14 melanoma 91.3%

COc1ccc(-c2nc(-c3cn(C)c4ncccc34)cs2)cc1
active: MALME-3M melanoma -54.9% [100 µM] | RXF 393 renal -12.6% [100 µM] | SF-295 CNS -25.5% [100 µM] | SF-539 CNS -67.2% [100 µM] | M14 melanoma -69.6% [100 µM]
inactive: DU-145 prostate 15.2% [100 µM] | K-562 leukemia 11% [100 µM] | MDA-MB-231 breast 15.9% [100 µM] | SF-268 CNS 23.4% [100 µM] | UACC-257 melanoma 17.5% [100 µM]

CCN1C(=O)N(CC)C2C1NN=c1s/c(=C\c3ccc(C(F)(F)F)cc3)c(=O)n12 (stereo not given)
active: DU-145 prostate 6.72% | K-562 leukemia 7.4% | MDA-MB-231 breast 9% | SF-539 CNS -21.6% | M14 melanoma 6.9%
inactive: MALME-3M melanoma 49.5% | RXF 393 renal 24.1% | SF-268 CNS 53.5% | SF-295 CNS 14.1% | UACC-257 melanoma 48.9%
